This is a sample that favours compounds with a hit; in the whole collection about 5.4% have one here.
beta cell repl = inducers of MIN6 beta-cell proliferation, primary screen, ATP luminescence, uHTS | MIN6 cells proliferation, ATPlite luminescence, 48 h; cells starved in 0.2% serum; 100% = growth in 10% serum | proliferation, % at 10 µM | 330,000 tested, 0.29% active | AID 2380, 2010;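 active = compounds whose signal lies at least 3.5 SD above the mean of all wells on their plate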;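 note: 0% = DMSO-treated cells in low-serum medium and 100% = 10% serum control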
JMJD2C inh = inhibitors of GASC-1 histone demethylase, primary screen, biochemical, fluorescence, DELFIA europium | GST-JMJD2C(1-420) H3K9me3 demethylation | 330,000 tested, 0.069% active | inhibition, % at 2.35 µM | AID 2099, 2009;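 active = more than half of a compound's replicate wells show inhibition beyond 50%, single wells judged on their own value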;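 note: signal counts dimethyl H3K9 product captured on neutravidin plate; 0% = median of DMSO wells and 100% = 0.3 times that DMSO median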
PfM18AAP inh-1 = PfM18AAP inhibitors, malaria aminopeptidase, primary screen, biochemical, QFRET, recombinant enzyme. 290,000 tested, 1.2% active. H-Glu-NHMec fluorogenic cleavage. inhibition, % at 7.35 µM. AID 1822, 2009;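 active = inhibition above the campaign mean inhibition over all tested compounds plus 3 SD, cut at about 28% in these data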;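 note: 0% = plate median of test compound wells and 100% = 2 mM ZnCl2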
Granule exo inh = LAMP-1 surface exposure blockers, TALL-104 cells – cell-based, flow cytometry, MLPCN library, primary screen. TALL-104 LAMP-1 surface exposure; cells stimulated with thapsigargin and PMA. inhibition, % at 10 µM. 360,000 tested, 0.66% active. AID 651702, 2012;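 active = inhibition above about 55%, limit read from the data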
ALR inh = inhibitors of human ALR sulfhydryl oxidase, primary screen, biochemical, H2O2 detection, HRP-luminol luminescence, single point; FAD-linked sulfhydryl oxidase ALR (Homo sapiens), P55789; purified ALR, DTT oxidation; inhibition, % (test concentration not listed); 290,000 tested, 3.8% active; AID 485317, 2010;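 active = mean replicate inhibition above about 79%, with every replicate also reaching it, limit read from the data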
Target sequence (P55789 whole entry, looked up): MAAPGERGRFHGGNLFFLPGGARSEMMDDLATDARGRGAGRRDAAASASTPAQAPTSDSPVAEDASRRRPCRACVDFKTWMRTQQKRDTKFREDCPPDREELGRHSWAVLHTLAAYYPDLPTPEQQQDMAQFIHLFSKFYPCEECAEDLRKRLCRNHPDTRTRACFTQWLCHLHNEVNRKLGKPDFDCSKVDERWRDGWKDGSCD
SMARCA2 act = SMARCA2 (BRM) function activators, primary screen, cell-based, luminescence, high throughput; MG213 cells, MMTV-luciferase reporter, dexamethasone, overnight; activation, % at 9.1 µM; 370,000 tested, 1% active; AID 652017, 2013; in the data active = activation above about 7.8%;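 note: 0% = vehicle wells and 100% = reference activator wells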
PfM18AAP inh-2 = PfM18AAP inhibitors, malaria aminopeptidase, confirmation, biochemical, QFRET, recombinant enzyme, triplicate; shares compounds with PfM18AAP inh-1; H-Glu-NHMec fluorogenic cleavage; inhibition, % at 7.35 µM; 2,400 tested, 28% active;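 active = mean inhibition over replicate wells above the hit cutoff set for the earlier primary screen, cut at about 29% in these data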;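 note: 0% = median of test compound wells and 100% = 2 mM ZnCl2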
CTSL1 confirm = cathepsin L1 inhibitors, retest, confirmation, counter-screen for PFM18AAP inhibitor project, biochemical, QFRET, triplicate | AID 2178, 2009 | 2,400 tested, under 10 active | shares compounds with PfM18AAP inh-1 | inhibition, % at 5.96 µM | purified cathepsin L1, Z-Leu-Arg-MCA fluorescence;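 active = average inhibition across replicates above the hit cutoff set in the earlier primary screen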;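 note: 0% = median of test compound wells and 100% = Z-Phe-Ala-diazomethylketone 1 µM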
Target sequence (P07711 whole entry, looked up): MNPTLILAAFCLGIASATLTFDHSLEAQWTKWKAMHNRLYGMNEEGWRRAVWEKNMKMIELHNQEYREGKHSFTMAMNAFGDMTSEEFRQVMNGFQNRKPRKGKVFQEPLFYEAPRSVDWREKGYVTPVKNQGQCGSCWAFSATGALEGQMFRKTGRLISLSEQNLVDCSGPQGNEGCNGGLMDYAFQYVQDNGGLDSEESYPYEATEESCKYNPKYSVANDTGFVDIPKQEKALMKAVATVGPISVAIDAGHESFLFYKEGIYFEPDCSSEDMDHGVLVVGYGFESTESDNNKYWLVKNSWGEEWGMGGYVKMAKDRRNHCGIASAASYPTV
* hit, by the source's call; ? = inconclusive; nt = no result given.

SMILES	beta cell repl	JMJD2C inh	PfM18AAP inh-1	Granule exo inh	ALR inh	SMARCA2 act	PfM18AAP inh-2	CTSL1 confirm
Oc1ccc(/C=N/Nc2nc(N3CCCC3)nc(N3CCCC3)n2)cc1O	-4.1	?	54.1*	-0.1	98.9*	-4.3	28.1*	4.8
CCc1nnc(NC(=O)CSc2nnc(CSc3nc(C)cc(C)n3)o2)s1	-3.4	-6.2	36.2*	-2.8	-2.6	-1.4	-27.5	1.4
CC1CC(C)CN(S(=O)(=O)c2ccc(C(C)(C)C)cc2)C1 (configuration not stated)	-3.8	-26.5	15.9	-1.1	-5.4	-3.1	nt	nt
O=C(CSc1ncccn1)Nn1cnnc1	0.8	-4.7	46.5*	-0.4	0.9	-2.7	44.0*	-3.9
COc1ccc(-c2ccc3c(n2)CCCN3S(=O)(=O)c2ccccc2C)cc1	nt	nt	nt	nt	nt	-6.4	nt	nt
C[C@@H]1OCN(C)[C@H]2C[C@H]3c4[nH]c5cccc(-c6ccccc6)c5c4CCN3C[C@@H]12	nt	nt	nt	nt	nt	-1.7	nt	nt
COc1cccc(C(=O)NC2CC3CCCC(C2)N3CC(=O)Nc2ccccc2C(F)(F)F)c1 (configuration not stated)	-3.9	-20.1	0.2	12.2	1.1	-6.6	nt	nt
S=c1[nH]c(-c2ccccc2)cn1/N=C/c1ccncc1	0.4	6.9	51.3*	3.2	56.3	-1.9	42.7*	-7.5
N#C/C(=C\c1ccccc1)C(=O)Nc1nncs1	-1.2	13.2	34.6*	-1.5	29.9	-5.0	36.8*	-1.9
Cc1occc1-c1nnc(SCC(=O)NCc2ccc(Cl)cc2)n1-c1ccccc1	nt	nt	nt	nt	nt	0.1	nt	nt
C[C@H]1COc2cc(N3CCCC3)ccc2S(=O)(=O)N1C	nt	nt	nt	nt	nt	-1.1	nt	nt
Cc1nc2ccccc2c(=O)n1/N=C/c1ccc(O)c(O)c1O	-6.8	-35.9	46.7*	0.7	98.5*	1.4	5.8	4.6
COc1ccc(/C=N/NC(=O)c2ccc(C)cc2)cc1CN1CCN(c2ccc(F)cc2)CC1	-2.7	57.3	-3.5	-2.5	nt	nt	nt	nt
C/C(CC(=O)Nc1ccccc1C#N)=N\NC(=O)c1ccncc1	-2.0	-15.0	36.9*	0.8	nt	0.0	-19.1	-4.5
Cc1cccc2nc(-c3ccccc3)c(-c3ccc(CN4CCC(n5cc(-c6ccccc6)[nH]c5=O)CC4)cc3)nc12	nt	nt	nt	nt	nt	1.5	nt	nt
CCNC(=S)NNC(=O)CSc1nc2ccccc2n1C	-0.8	-23.6	31.7*	-2.0	46.7	-2.2	2.2	-1.0
Cc1cc(C)nc(SCC(=O)Nn2cnnc2)n1	-1.8	-1.0	52.8*	-1.9	-1.8	-1.3	40.5*	-5.4
Cc1cccc(N/N=C/c2ccc(O)c(O)c2O)c1	-6.1	-9.9	36.1*	-1.6	79.3*	-1.0	17.2	1.8
COc1cc(OC)c2c(c1O)OC(c1ccccc1)CC2=O (configuration not stated)	-0.4	11.8	48.9*	0.2	30.1	2.2	-0.3	4.0
NS(=O)(=O)c1ccc(NC(=S)NC2CCCCCC2)cc1	-2.4	-9.3	44.2*	-0.9	95.8*	-2.7	0.4	3.0
CC1CCN(c2ccc(C(=O)O)cc2NS(=O)(=O)c2ccc(Cl)s2)CC1	nt	nt	nt	nt	nt	-5.0	nt	nt
Oc1ccc(-c2csc(-c3cccnc3)n2)cc1O	-4.2	3.9	72.7*	0.7	5.2	-0.1	84.8*	1.1
COC(=O)[C@@]12C[C@@H](CC(=O)NCC3CCCCC3)C(=O)N(Cc3ccco3)C1=CCC(C)(C)C2	nt	nt	nt	-1.6	nt	-1.3	nt	nt
CCN(CCCNC(=O)c1ccc(N2CCCC2=O)cc1)c1cccc(C)c1	-1.9	18.8	41.0*	-2.4	90.3*	-4.8	-17.1	1.8
Cc1cc(C)c2oc(C(=O)N(Cc3ccccc3)c3ccccn3)cc(=O)c2c1	3.2	-5.8	-1.3	17.7	-0.8	0.5	nt	nt
SMILES	beta cell repl	JMJD2C inh	PfM18AAP inh-1	Granule exo inh	ALR inh	SMARCA2 act	PfM18AAP inh-2	CTSL1 confirm
Cn1c(=O)[nH]c(=O)c2c1nc(N1CCOCC1)n2CC(O)COc1ccccc1 (configuration not stated)	-1.9	8.0	-1.4	2.5	-2.4	0.4	nt	nt
C=CCn1c(SCC(=O)c2ccc(O)c(O)c2)nnc1-c1cccnc1	2.2	8.9	54.0*	-1.1	99.1*	-4.0	22.4	4.7
C#CC1c2ccccc2CCN1CC=C (configuration not stated)	nt	nt	nt	nt	nt	-0.6	nt	nt
O=C(O)c1ccc(N/N=C2/CCCc3ccccc32)cc1	-3.1	5.5	34.4*	0.1	97.9*	3.6	-6.7	8.1
COc1ccccc1C(=O)N1CCN(C(=O)[C@@H](Cc2ccccc2)NC(=O)[C@H]2O[C@@H](n3cnc(C(N)=O)n3)[C@H](O)[C@@H]2O)CC1	nt	nt	nt	nt	nt	-1.3	nt	nt
C=CCc1c(C)nc(-c2ccccc2)nc1N/N=C(\C)c1ccccc1	-1.6	-8.1	37.1*	-2.8	nt	-1.2	-27.4	-0.2
COC(=O)[C@@]12CCCCC3=C1N(CCC3)C(=O)[C@H]2CC(=O)N1CCCCC1	nt	nt	nt	nt	nt	-1.6	nt	nt
O=c1c(OC2OC(CO)C(O)C(O)C2O)c(-c2ccc(O)c(O)c2)oc2cc(O)cc(O)c12 (configuration not stated)	1.7	-86.1	61.8*	-5.0	98.8*	3.0	45.9*	0.8
COc1cccc(-c2cccc(-c3nc(C(=O)NCc4ccc(Oc5ccccc5)cc4)cc4c3[C@H](CCO)N(S(=O)C(C)(C)C)C4)c2)c1 (some centres not stated)	nt	nt	nt	-4.6	nt	nt	nt	nt
O=S1(=O)CCOCC(CO)N1Cc1cccc(Br)c1 (configuration not stated)	nt	nt	nt	nt	nt	-0.7	nt	nt
NS(=O)(=O)c1ccc(NC(=S)NC2CCCC2)cc1	2.8	3.4	45.9*	-1.5	7.9	-2.9	7.3	-4.3
Cc1cc(C)n2nc(CNS(=O)(=O)c3ccc(C(C)(C)C)cc3)nc2n1	nt	nt	nt	6.0	nt	1.1	nt	nt
COc1ccc(-c2cn3ccccc3n2)cc1[N+](=O)[O-]	-5.0	-2.8	2.7	2.1	6.8	3.8	nt	nt
CCOc1ccccc1N1CCN(c2ncnc3scc(-c4ccc(OC)cc4)c23)CC1	-7.5	-34.4	3.4	19.0	21.3	4.7	nt	nt
OC(c1cc(F)cc(Cl)c1)c1ncc(-c2ccccc2Cl)[nH]1 (configuration not stated)	nt	nt	nt	2.0	nt	5.4	nt	nt
CN1CCCN(C(=O)CN2C(=O)CC(C)(C)S(=O)(=O)c3ccccc32)CC1	nt	nt	nt	nt	nt	0.7	nt	nt
Cc1ccc2nc(-c3ccc(O)c(O)c3)cn2c1	-4.5	6.0	69.9*	-1.7	98.8*	1.1	54.8*	-7.8
COc1ccccc1/C=N/Nc1nc(C)cc(C)n1	-0.1	-20.8	6.0	-19.6	8.1	-1.9	nt	nt

Screening results deposited in PubChem by several laboratories.
